Test results reported in the supplement of paper PMC3334620.
Whole data set: some 33,000 sequences, median “E-score (-0.5 to 0.5)” near -0.0014, cut for the highest 2% near 0.25. The entries come from a sample that favours the highest values as a whole.

These sequences were tested against T1, Cad1 (UniProt P24813) (assay: PBM E-score (8-mer binding enrichment) (E-score (-0.5 to 0.5)); higher = stronger / more preferred TF binding). Settings: protein concentration: 100 nM; construct: GST-full length.
T1 sequence: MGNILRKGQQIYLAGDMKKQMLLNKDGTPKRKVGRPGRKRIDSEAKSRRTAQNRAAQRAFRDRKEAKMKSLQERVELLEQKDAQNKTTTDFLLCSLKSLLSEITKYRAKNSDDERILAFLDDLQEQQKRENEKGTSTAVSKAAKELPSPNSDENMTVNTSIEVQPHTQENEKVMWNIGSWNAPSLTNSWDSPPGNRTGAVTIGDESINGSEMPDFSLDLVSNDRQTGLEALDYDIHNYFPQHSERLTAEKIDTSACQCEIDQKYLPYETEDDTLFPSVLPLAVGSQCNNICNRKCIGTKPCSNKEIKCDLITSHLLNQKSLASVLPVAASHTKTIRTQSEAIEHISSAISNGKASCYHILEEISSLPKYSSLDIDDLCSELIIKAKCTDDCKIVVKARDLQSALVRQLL
Outline: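 Yeast transcription factors carrying a GST tag, as full-length proteins or DNA-binding domains, were produced by PURExpress in vitro transcription/translation. About 100-200 nM protein was applied to universal all-10-mer Agilent arrays, double-stranded by primer extension on fresh or once-stripped slides. Bound protein was detected with fluorescent anti-GST, and scans were normalised with masliner. The Universal PBM Analysis Suite gave each ungapped eight-base word, pooled with its reverse complement, an E-score, a modified Wilcoxon-Mann-Whitney statistic.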

Sequence | PBM E-score
TACCGCGA | 0.172
CGATCACA | 0.204
AGCTAGCT | 0.162
CGAAATCA | 0.306
CTTGCGAA | 0.184
CCAGTCTC | -0.286
AATATTTC | 0.264
ACCGTCAC | -0.176
GGCGGCTA | 0.0654
CGCGCGCG | 0.214
CAACAACA | 0.269
CGCAACAA | 0.0963
AATTAGTC | 0.346
AGCTGCGC | 0.0681
GCATTAAA | 0.103
ATAAGATA | 0.264
ATGCGCAA | 0.107
CAACATCG | 0.0708
ATGATTAC | 0.192
ACTTAGTA | 0.213
ATTGTCAA | 0.084
ATTATTTG | 0.175

Sequence | PBM E-score
AATATTAA | 0.281
CCAACTGG | 0.025
GGTAGTAC | -0.0112
GGAGCGCC | -0.252
CAACTGTC | 0.0813
AACTTATA | 0.257
TAGCGCAA | 0.207
ACTTACAC | -0.0153
GCAATTGA | 0.118
TACAAATA | 0.185
CAGGTTCA | -0.134
AGCCCATA | -0.0468
CCTCCTTC | -0.165
GGCCAATA | 0.0295
GGTGGGTA | -0.0656
GATATATA | 0.333
CTTAAGGA | 0.0352
GGCATAAC | 0.0911
CTCACCGA | -0.12
AATATCAA | 0.138
GACCGGGC | -0.104
AATTGATG | 0.251

Sequence | PBM E-score
CCACCATA | -0.0653
GGCGCTTA | -0.0696
AATCGCGC | 0.327
CACAAATA | 0.259
ATTCAATC | 0.263
CATAGCGG | -0.142
TCTTAGCA | -0.0984
GACGCTGA | 0.0912
CGCCGGCG | 0.301
CACAGCCG | 0.0914
ACAAACAA | 0.176
AAACGGAC | -0.00593
AGCACTAC | -0.0732
CTGACAAG | 0.101
CATAGCGC | 0.26
CACGAACA | 0.249
AAGGCCAT | 0.0298
GCATTCAA | 0.0687
ATGGCCTG | 0.0685
CACCGACA | -0.0582
ACGAAACA | 0.192
GTTGTTAA | 0.259

Sequence | PBM E-score
CACGCGAA | 0.0527
AGAATTAT | 0.191
CTAGTAAA | 0.0669
CATAATTC | 0.0611
CATTACGA | 0.0111
ATAAAACA | 0.0107
AGAGCCGG | -0.167
CACGCCTC | -0.0988
AATTATGA | 0.297
GGCATTGA | -0.0489
GTTAGCAA | 0.0595
ATGCTTGC | -0.14
CAAGAACA | 0.0216
ACTGACAC | -0.0887
GATATTAA | 0.187
TCCGCGGA | 0.311
AGAGTGCT | 0.0363
CGGAGTAA | 0.109
CTGAGTAA | 0.254
CTCCATAC | -0.104
ATCATTGG | -0.0561
